Compounds with a hit are over-represented: about 27% of the library has one in this group of screens.
CYP2C19 act = human CYP2C19 activators, primary screen, biochemical, luminescence; AID 1025, 2008; 96,000 tested, under 10 active; activation factor at 5 µM; recombinant CYP2C19, luciferin-H EGE luminescence; hits give high values; 0 = fully inhibited enzyme, 1 = untreated enzyme;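 active = activation factor of at least 2 at 5 µM in the primary screen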;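 also: 0 = wells with 2.5 mM tranylcypromine and 1 = vehicle-only wells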
CYP2C9 inhib = blockers of cytochrome P450 2C9 activity – biochemical, luminescence, ADME assay, primary screen | P11712 | hit rate 20% among 96,000 | CYP2C9 Supersomes, luciferin-H conversion | inhibition, % at 5 µM | AID 777, 2007;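 active = blocking of liver enzyme CYP2C9 beyond about 50% at 5 µM, limit read from the data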
CYP2C9 activ = human CYP2C9 activators, primary screen, biochemical, luminescence | Cytochrome P450 2C9 (Homo sapiens), P11712 | recombinant CYP2C9, luciferin-H conversion; hits give high values; factor 1 = untreated enzyme, 0 = blocked | activation factor at 5 µM | hit rate 1.4% among 96,000 | AID 1024, 2008;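 active = activation factor of 2 or more for CYP2C9 at a 5 µM dose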;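 also: 0 = sulfaphenazole-blocked wells and 1 = vehicle-only wells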
Cav3 T inh = Cav3.2 calcium influx blockers – cell-based, Fluo-4 calcium fluorescence, FDSS, MLSMR library, primary screen; Cav3.2-expressing cells; hits give low values; B-score at 10 µM; hit rate 4% among 100,000; AID 449739, 2010;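 active = single-dose well whose peak fluorescence ratio is a statistical outlier from its plate by either plate-standardised score or position-corrected B-score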
CYP2C19 inhib = blockers of cytochrome P450 2C19 activity – biochemical, luminescence, ADME assay, primary screen; P33261; CYP2C19 Supersomes, luciferin-H EGE luminescence, 30 min; inhibition, % at 5 µM; hit rate 21% among 96,000; AID 778, 2007;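 active = CYP2C19 inhibition above a set limit at 5 µM in the primary screen, cut at about 50% in these data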;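 also: plate controls were negative control wells for no effect and 2.5 mM tranylcypromine positive control for full effect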
Pyk2 oligo antag = antagonists of Pyk2 self-association, primary screen, Q293 cells, FERM NanoBiT luminescence, HTS; Protein-tyrosine kinase 2-beta (Homo sapiens), Q14289; hits give low values; z-score (the deposit names both 25 µM and 10 µM); hit rate 0.83% among 99,000;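 active = Z-score of -3 or lower, scaled per plate to the spread of control and sample wells; inactive = z-score above -3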;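 also: negative z-score means lost luminescence so less FERM oligomerization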
Target sequence (Q14289 whole entry, looked up): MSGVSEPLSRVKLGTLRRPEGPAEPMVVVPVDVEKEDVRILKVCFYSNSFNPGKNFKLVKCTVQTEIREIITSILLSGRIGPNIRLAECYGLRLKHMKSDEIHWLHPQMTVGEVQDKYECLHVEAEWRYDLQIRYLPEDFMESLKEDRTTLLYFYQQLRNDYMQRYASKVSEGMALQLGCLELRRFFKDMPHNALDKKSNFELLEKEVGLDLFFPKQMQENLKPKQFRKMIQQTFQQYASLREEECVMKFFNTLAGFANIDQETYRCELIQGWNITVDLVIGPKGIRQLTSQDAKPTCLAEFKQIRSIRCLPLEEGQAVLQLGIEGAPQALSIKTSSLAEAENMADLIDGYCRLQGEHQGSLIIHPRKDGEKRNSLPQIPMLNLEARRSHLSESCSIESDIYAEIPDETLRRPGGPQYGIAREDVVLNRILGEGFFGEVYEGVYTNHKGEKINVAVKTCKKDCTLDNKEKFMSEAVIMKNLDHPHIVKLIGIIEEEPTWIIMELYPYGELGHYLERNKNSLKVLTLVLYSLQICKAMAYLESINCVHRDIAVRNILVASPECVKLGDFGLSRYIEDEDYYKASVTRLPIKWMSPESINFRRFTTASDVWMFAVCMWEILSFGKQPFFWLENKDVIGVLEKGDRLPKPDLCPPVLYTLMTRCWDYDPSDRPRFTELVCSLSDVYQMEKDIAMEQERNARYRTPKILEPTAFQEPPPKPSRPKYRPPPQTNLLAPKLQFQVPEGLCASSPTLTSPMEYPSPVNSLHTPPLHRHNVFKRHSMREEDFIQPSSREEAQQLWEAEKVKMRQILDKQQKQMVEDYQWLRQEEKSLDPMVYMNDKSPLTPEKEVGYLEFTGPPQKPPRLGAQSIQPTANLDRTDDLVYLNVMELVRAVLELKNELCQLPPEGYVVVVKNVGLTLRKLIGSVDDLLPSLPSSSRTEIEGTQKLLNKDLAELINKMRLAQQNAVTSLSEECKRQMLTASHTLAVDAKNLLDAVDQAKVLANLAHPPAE
* = called active by the depositor; · = not tested or not shown.

SMILES	CYP2C19 act	CYP2C9 inhib	CYP2C9 activ	Cav3 T inh	CYP2C19 inhib	Pyk2 oligo antag
CC(C)(C)NC(=O)Cn1cc(C#N)c2cc(Br)ccc21	0.1	21	0.8	2	88*	-0.63
COc1ccc(NC(=O)N2CCCc3ccccc32)cc1	0.3	30	0.7	-0.88	69*	0.36
CCCc1nc(C)c2c(=O)[nH]c(-c3cc(S(=O)(=O)N4CCN(CC)CC4)ccc3OCC)nn12	·	·	·	-0.037	·	·
Cn1ncc2c(=O)n(CC(=O)NC34CC5CC(CC(C5)C3)C4)cnc21	1.1	-21	1.2	0.31	-6	0.06
Nc1ccc(C(=O)N/N=C/c2ccccc2)cc1	1.1	-15	1.2	-5.1*	-15	0.69
Cc1ccc(C(=O)Nc2ccc(S(=O)(=O)N3CCc4ccccc43)cc2)o1	0.7	74*	0.3	-1.7	32	-1.8
Cn1cccc1/C=C1\SC(=O)N(CC(=O)Nc2ccc(Cl)cc2)C1=O	0.8	36	0.6	0.22	22	-1.8
O=C(Nc1ccc(Cl)cc1)C1CCC(=O)N1Cc1ccccc1Cl (configuration not stated)	0.2	91*	0.1	0.23	79*	0.42
Cc1ccc(NC(=O)c2ccccc2)s1	0.4	38	0.6	-0.94	58*	1
COc1ccc(Br)cc1C(=O)Nc1cccc(NC(=O)c2ccco2)c1	0.1	13	0.9	-2.4	88*	-2
c1ccc2c(N3CCOCC3)nc(-c3ccncc3)nc2c1	·	·	·	·	·	-0.3
COc1ccc(C(=O)NC2CCN(CC(=O)Nc3cccc(C)c3)CC2)cc1OC	·	·	·	2.2	·	-0.15
COC(=O)c1cc(NCc2cccs2)ccc1N1CCOCC1	0.2	64*	0.4	0.91	77*	-0.22
Cc1cc(F)ccc1NCc1cc2c(cc1[N+](=O)[O-])OCO2	0.7	2	1	-3.6	28	-0.41
NC/C(=N\O)c1ccc(Cl)cc1Cl	0.2	52*	0.5	-0.12	80*	-0.09
CCOC(=O)c1c(NC(=O)CSc2nnc(CNc3ccc(F)cc3)o2)sc(C)c1C	0.9	63*	0.4	-4.6*	12	0.67
CCCCCCc1nc2ccccc2c(=O)n1NC(=O)c1c(O)c2cccc3c2n(c1=O)CCC3	1	40	0.6	·	1	·
Cc1ccc(C(C(=O)NC2CCCCC2)N2CCN(C(=O)c3ccco3)CC2)cc1 (configuration not stated)	0.5	27	0.7	0.52	47	0.12
O=c1ccc(Cc2ccccn2)n[nH]1	1.2	-12	1.1	-0.062	-18	0.07
COc1ccc(OC)c(C(C)NC(=O)c2ccco2)c1 (configuration not stated)	0.2	66*	0.3	0.085	82*	-0.95
Cc1[nH][nH]c(=O)c1C(c1ccc(-c2ccc(Cl)c(Cl)c2)o1)c1c(C)[nH][nH]c1=O	0.4	11	0.9	·	59*	-0.56
COc1cc(OC)cc(C(=O)Nc2cccc(N3CCCC3)c2)c1	1	6	0.9	0.062	-1	0.19
CCOC(=O)Cn1c(-c2nonc2NC(=O)c2ccccc2F)nc2ccccc21	0.5	92*	0.1	-1.3	50	-2.5
CCOC(=O)N1CCN(C(=O)c2ccc(N(C)S(C)(=O)=O)cc2)CC1	1.1	-4	1	0.036	-5	0.04
CC(C)CC(OC(=O)c1cccs1)C(=O)NCC1CCCO1 (configuration not stated)	0.4	84*	0.2	0.3	58*	0.1
SMILES	CYP2C19 act	CYP2C9 inhib	CYP2C9 activ	Cav3 T inh	CYP2C19 inhib	Pyk2 oligo antag
C=CCn1c(SCC(=O)Nc2nnc(CC)s2)nnc1-c1ccco1	0.9	45	0.5	1.4	8	-0.1
O=C(CSCc1c(F)cccc1Cl)NCc1cccnc1	·	·	·	·	·	0.17
O=C(c1cccs1)N(CC1CCCO1)c1nc(-c2ccccc2)cs1 (configuration not stated)	0	89*	0.1	-0.82	95*	-1.9
COc1ccccc1C(c1nnnn1C(C)(C)C)N1CCCc2ccccc21 (configuration not stated)	0.9	28	0.7	·	12	1.5
CCCCCCCOC(=O)C1=C(C)Nc2ncnn2C1c1cccs1 (configuration not stated)	0.3	64*	0.4	-0.64	74*	-1.4
COc1cc2c(cc1OC)CN(C(=O)c1cc(S(=O)(=O)N3CCOCC3)ccc1Cl)CC2	0.9	15	0.8	2	7	-0.14
O=C(CN1C(=O)C2C3C=CC(C3)C2C1=O)N1CCc2ccccc2C1 (configuration not stated)	1.1	-14	1.1	-0.024	-8	0.35
CC(C)NS(=O)(=O)c1ccc(OCC(=O)Nc2cccc3ccccc23)cc1	0.1	82*	0.2	-3.6*	88*	0.46
C/C(CC1(O)C(=O)N(Cc2ccccc2)c2ccccc21)=N\O (configuration not stated)	0.5	8	0.9	0.79	50*	0.45
CCCN(CCC)C(=O)CSc1nc2ccsc2c(=O)n1NC(=O)c1ccccc1	1.1	66*	0.3	-1.6	-13	-0.11
O=C(CSc1nnc(-c2ccncc2)n1-c1ccccc1)N1CCN(c2ccc(Cl)cc2)CC1	0.8	27	0.7	·	15	-0.25
CCCCN1C(=O)Cc2c1nc(N)c1c(N)nc(N(CCC)CCC)c(C#N)c21	1	42	0.6	·	-1	-3.6*
O=C(Nc1ccc(O)cc1C(=O)O)c1ccc2c(c1)C(=O)N(Cc1ccco1)C2=O	1	60*	0.4	0.45	-2	-1.7

High-throughput results deposited in PubChem BioAssay by several laboratories.
